{"source": "paper PMC4336329", "about": "(PLoS ONE, 2015)", "note": "The campaign covered roughly 310,000 compounds. About 14,000 (4.5%) showed an effect of 50% or more. Effects have a minus sign here. For the sample, strong results were picked, then their nearest neighbours and some compounds at random.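 Further: peak tail current of the secondary pulse compared with the same well before compound.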", "data": [{"target": "human ether-à-go-go-related gene (hERG) potassium channel (human, UniProt Q12809)", "sequence (Q12809 whole entry, looked up)": "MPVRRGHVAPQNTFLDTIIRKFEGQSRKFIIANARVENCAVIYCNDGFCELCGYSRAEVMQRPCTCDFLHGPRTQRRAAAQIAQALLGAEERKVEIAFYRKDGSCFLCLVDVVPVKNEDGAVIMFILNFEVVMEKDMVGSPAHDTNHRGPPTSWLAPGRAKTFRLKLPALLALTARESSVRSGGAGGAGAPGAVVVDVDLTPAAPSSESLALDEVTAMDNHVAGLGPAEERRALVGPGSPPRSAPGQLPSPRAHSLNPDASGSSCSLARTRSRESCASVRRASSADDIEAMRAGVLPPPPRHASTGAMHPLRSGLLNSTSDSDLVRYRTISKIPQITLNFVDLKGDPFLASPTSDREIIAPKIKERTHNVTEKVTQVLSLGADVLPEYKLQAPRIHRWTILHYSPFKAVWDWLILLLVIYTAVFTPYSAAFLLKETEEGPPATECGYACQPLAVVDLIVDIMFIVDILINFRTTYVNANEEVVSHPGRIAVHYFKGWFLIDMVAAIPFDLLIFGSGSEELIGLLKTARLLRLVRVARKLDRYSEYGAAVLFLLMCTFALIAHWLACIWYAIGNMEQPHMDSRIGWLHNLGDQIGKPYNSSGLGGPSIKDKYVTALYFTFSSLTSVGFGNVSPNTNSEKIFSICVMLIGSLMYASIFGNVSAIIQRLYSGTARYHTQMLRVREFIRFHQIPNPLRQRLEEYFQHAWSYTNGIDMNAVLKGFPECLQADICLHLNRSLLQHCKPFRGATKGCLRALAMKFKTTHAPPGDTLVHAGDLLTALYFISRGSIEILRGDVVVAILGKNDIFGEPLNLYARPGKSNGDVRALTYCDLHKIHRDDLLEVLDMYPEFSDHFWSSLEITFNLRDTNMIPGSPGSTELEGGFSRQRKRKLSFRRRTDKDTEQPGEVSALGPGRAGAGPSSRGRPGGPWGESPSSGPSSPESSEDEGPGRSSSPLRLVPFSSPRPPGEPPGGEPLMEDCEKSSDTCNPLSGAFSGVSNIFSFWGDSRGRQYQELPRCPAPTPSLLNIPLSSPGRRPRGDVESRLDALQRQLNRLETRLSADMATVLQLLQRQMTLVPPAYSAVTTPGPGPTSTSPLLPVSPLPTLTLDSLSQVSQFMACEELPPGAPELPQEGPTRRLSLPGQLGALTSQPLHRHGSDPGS", "assay": "primary screen, population patch clamp on CHO cells stably expressing hERG; higher = less effect of the substance", "units": {"hERG current change (%, negative = inhibition) at 10uM": "%"}, "values": [{"smiles": "Cc1cccc(-c2cc3nc4c(c(N5CCC6(CC5)OCCO6)n3n2)CCCC4)c1", "hERG current change (%, negative = inhibition) at 10uM": 10.2}, {"smiles": "Oc1ccccc1-c1nc(N2CCCC2)c2ccccc2n1", "hERG current change (%, negative = inhibition) at 10uM": -13.2}, {"smiles": "Cc1ccccc1NC(=O)CSc1n[nH]c(-c2ccco2)n1", "hERG current change (%, negative = inhibition) at 10uM": 10.1}, {"smiles": "Cc1ccc(NC(=O)[C@H](Cc2ccccc2)NC(=O)C2CCNCC2)cc1", "hERG current change (%, negative = inhibition) at 10uM": 5.64}, {"smiles": "CCN(Cc1ccncc1)Cc1ccc(OC)c(OC)c1.O=C(O)C(=O)O", "hERG current change (%, negative = inhibition) at 10uM": -6.49}, {"smiles": "CN1CCN(C2=C(Cl)C(=O)N(c3ccc(Cl)c(Cl)c3)C2=O)CC1", "hERG current change (%, negative = inhibition) at 10uM": 14.1}, {"smiles": "CCn1ncc(-c2ccnc3cc(C(=O)O)nn23)c1C", "hERG current change (%, negative = inhibition) at 10uM": 12.6}, {"smiles": "CCOC(=O)C1CCCCN1C(=O)CCc1c(C)nc2ncnn2c1C", "note": "(stereo not drawn)", "hERG current change (%, negative = inhibition) at 10uM": 1.42}, {"smiles": "c1ccc2sc(NC3=NCN(Cc4ccc5c(c4)OCO5)CN3)nc2c1", "hERG current change (%, negative = inhibition) at 10uM": 4.28}, {"smiles": "Cc1[nH]c2ccccc2c1C(=O)C(=O)N1CC=C(c2ccccc2)CC1", "hERG current change (%, negative = inhibition) at 10uM": -11.3}, {"smiles": "Cc1cc(C(=O)N/N=C/c2ccco2)n[nH]1", "hERG current change (%, negative = inhibition) at 10uM": 31.6}, {"smiles": "CSc1ccc(CN2CCN(CCC(C)C)C(CCO)C2)cc1", "note": "(stereo not drawn)", "hERG current change (%, negative = inhibition) at 10uM": -63.3}, {"smiles": "CC(C)CN(CC(C)C)C(=O)c1cc2c(=O)n3ccccc3nc2s1", "hERG current change (%, negative = inhibition) at 10uM": 7.12}, {"smiles": "CN(C)Cc1cc2ccccc2c2c1COC2", "hERG current change (%, negative = inhibition) at 10uM": -0.493}, {"smiles": "COc1cccc(-n2nc(C(=O)N3CC(C)CC(C)C3)c3ccccc3c2=O)c1", "note": "(stereo not drawn)", "hERG current change (%, negative = inhibition) at 10uM": 3.43}, {"smiles": "Cc1ccc(NC(=O)CSc2nc(=O)n(CCCN3CCOCC3)c3c2CCCC3)cc1F", "hERG current change (%, negative = inhibition) at 10uM": -50.2}, {"smiles": "Fc1ccc(C2=CC(c3ccco3)n3nnnc3N2)cc1", "note": "(stereo not drawn)", "hERG current change (%, negative = inhibition) at 10uM": -6.76}, {"smiles": "COc1cc(/C=N/NC(=O)c2ccccn2)ccc1OC(=O)c1ccccc1Br", "hERG current change (%, negative = inhibition) at 10uM": -1.22}, {"smiles": "O=C(CN(Cc1ccc(Br)cc1)S(=O)(=O)c1ccccc1)NCC1CCCO1", "note": "(stereo not drawn)", "hERG current change (%, negative = inhibition) at 10uM": -6.72}, {"smiles": "CCN1CCc2c(sc(NC(=O)CN3C(=O)c4ccccc4C3=O)c2C(N)=O)C1.Cl", "hERG current change (%, negative = inhibition) at 10uM": -36.6}, {"smiles": "C=CCN(C(=O)C1=NN(C2CCS(=O)(=O)C2)C(=O)CC1)c1nc(-c2ccc([N+](=O)[O-])cc2)cs1", "note": "(stereo not drawn)", "hERG current change (%, negative = inhibition) at 10uM": -63.5}, {"smiles": "COc1ccc(S(=O)(=O)N2CCOCC2)cc1C(=O)NCc1ccccc1CN1CCCC1", "hERG current change (%, negative = inhibition) at 10uM": -20.6}, {"smiles": "CCN(CC)CCNC(=O)c1cn(C)c2ccc(S(=O)(=O)N(C)C3CCCCC3)cc2c1=O", "hERG current change (%, negative = inhibition) at 10uM": -42.8}, {"smiles": "O=C(CNCC1CCCO1)Nc1ccccc1N1CCCCCC1.O=C(O)C(=O)O", "note": "(stereo not drawn)", "hERG current change (%, negative = inhibition) at 10uM": -6.51}, {"smiles": "CC(=O)c1cccc(NS(=O)(=O)c2cc(OCC(N)=O)c(C)cc2Cl)c1", "hERG current change (%, negative = inhibition) at 10uM": 6.92}, {"smiles": "O=C(NC1CCS(=O)(=O)C1)N1CCCCC1", "note": "(stereo not drawn)", "hERG current change (%, negative = inhibition) at 10uM": 13.2}, {"smiles": "OC(COC(c1ccccc1)c1ccccc1)CN1CCCCC1", "note": "(stereo not drawn)", "hERG current change (%, negative = inhibition) at 10uM": -62.9}, {"smiles": "CCN(CC)CCNC(=O)c1ccc(NC(=O)c2cn(-c3ccccc3)nc2-c2cccs2)cc1", "hERG current change (%, negative = inhibition) at 10uM": -32.7}, {"smiles": "Cc1onc(-c2ccccc2Cl)c1C(=O)Nc1ccc(-c2cn3cccnc3n2)cc1", "hERG current change (%, negative = inhibition) at 10uM": 26}, {"smiles": "CCN(CC)S(=O)(=O)c1ccc(O)c(C(=O)OCC(=O)N2CCCC2)c1", "hERG current change (%, negative = inhibition) at 10uM": 11.4}, {"smiles": "CCCCN(C(=O)c1ccc2c(c1)OCO2)c1c(N)n(CCCC)c(=O)[nH]c1=O", "hERG current change (%, negative = inhibition) at 10uM": 25.7}, {"smiles": "COc1ccc(C(=O)OCC(=O)Nc2sccc2C(N)=O)cc1OC", "hERG current change (%, negative = inhibition) at 10uM": -0.284}, {"smiles": "NS(=O)(=O)c1cc2c(cc1Cl)NCNS2(=O)=O", "hERG current change (%, negative = inhibition) at 10uM": -12.3}, {"smiles": "Br.CC(C)CC1CC(C)(c2csc(NNC(=O)c3ccccc3)n2)OC1=O", "note": "(stereo not drawn)", "hERG current change (%, negative = inhibition) at 10uM": -74.5}, {"smiles": "CCOC(=O)C1CCCN(C(c2ccccn2)c2c(C)[nH]c3ccccc23)C1", "note": "(stereo not drawn)", "hERG current change (%, negative = inhibition) at 10uM": -54.3}, {"smiles": "Cc1ccccc1COc1ccc(-c2nn[nH]n2)cc1", "hERG current change (%, negative = inhibition) at 10uM": 13}, {"smiles": "COc1ccccc1/C=N/Nc1cc(C)nc2ccc(C)cc12", "hERG current change (%, negative = inhibition) at 10uM": 7.89}, {"smiles": "COc1ccc(C2(C(=O)NCCCN3CCOCC3)CCOCC2)cc1.Cl", "hERG current change (%, negative = inhibition) at 10uM": 10.6}, {"smiles": "COCCCN(C(=O)CCOc1ccc(C(C)(C)C)cc1)c1c(N)n(Cc2ccccc2)c(=O)[nH]c1=O", "hERG current change (%, negative = inhibition) at 10uM": -62.2}, {"smiles": "COc1ccc2[nH]cc(CCNC(=O)c3ccco3)c2c1", "hERG current change (%, negative = inhibition) at 10uM": 12.3}, {"smiles": "COC(=O)c1ccc(CN2CCCC(CCC(=O)NCc3ccc(C)o3)C2)cc1", "note": "(stereo not drawn)", "hERG current change (%, negative = inhibition) at 10uM": -67.5}, {"smiles": "CCCCCCCSc1cc(OC)c(CCN(C)C)cc1OC.O=C(O)/C=C\\C(=O)O", "hERG current change (%, negative = inhibition) at 10uM": -64.3}, {"smiles": "CC1(c2nnc(-c3ccccc3)o2)CC(c2ccc([N+](=O)[O-])cc2)=NO1", "note": "(stereo not drawn)", "hERG current change (%, negative = inhibition) at 10uM": 4.53}, {"smiles": "CCOC(=O)N1CCN(C(=O)c2ccc(Cl)c(NC(=O)c3cccs3)c2)CC1", "hERG current change (%, negative = inhibition) at 10uM": -54.7}, {"smiles": "O=C(O)C1CC(=O)N(c2ccc(F)cc2)C1", "note": "(stereo not drawn)", "hERG current change (%, negative = inhibition) at 10uM": 14.1}, {"smiles": "CCOC(=O)C1CCCN(c2c(N3CCN(C4CCCCC4)CC3)c(=O)c2=O)C1", "note": "(stereo not drawn)", "hERG current change (%, negative = inhibition) at 10uM": -55.8}, {"smiles": "Cc1c(CN(C)C)c2c(n1Cc1ccccc1)C(=O)c1ccccc1-2.Cl", "hERG current change (%, negative = inhibition) at 10uM": -75.6}, {"smiles": "CCOC(=O)CC(NC(=O)Cc1cccs1)c1ccccc1Cl", "note": "(stereo not drawn)", "hERG current change (%, negative = inhibition) at 10uM": 5.29}, {"smiles": "O=C(C1CCCN(c2nnc(-n3cccc3)s2)C1)N1CCN(c2ccccc2)CC1", "note": "(stereo not drawn)", "hERG current change (%, negative = inhibition) at 10uM": -47}, {"smiles": "c1ccc2cc(OCCN3CCCC3)ccc2c1", "hERG current change (%, negative = inhibition) at 10uM": -33.1}, {"smiles": "Cc1ccsc1CN(C(=O)c1ccc([N+](=O)[O-])cc1)C1CCS(=O)(=O)C1", "note": "(stereo not drawn)", "hERG current change (%, negative = inhibition) at 10uM": -60.8}, {"smiles": "Cc1cc(=O)[nH]c2c1cnn2Cc1ccccc1", "hERG current change (%, negative = inhibition) at 10uM": 3.72}, {"smiles": "Cc1ccc(/C=C/C(=O)c2ccccc(=O)c2O)cc1C", "hERG current change (%, negative = inhibition) at 10uM": -24.6}, {"smiles": "CCN1C(=O)N[C@H](c2ccccc2)C(C(C)=O)=C1C", "hERG current change (%, negative = inhibition) at 10uM": 8.38}]}]}
